Consider 42 molecules from PubChem BioAssay.

Values without a mark were called inactive. The source made the active and inactive calls.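 Rule for the calls, unless noted: active = mean inhibition above 46.68%, the untreated control wells mean plus 3 SD; inactive = the rest.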

Assay [1] deals with Nuclear receptor coactivator 1 (Homo sapiens) (UniProt Q15788). Kind of assay: NCOA1 GAL4-fusion reporter inhibition – cell-based, luminescence, quadruplicate, confirmation (AID 588820).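 Note: 0% = DMSO wells and 100% = gossypol 36 µM treated wells.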 The following applies: HEK293 GAL4-SRC1 luciferase reporter, at 3.6 µM, hits give high values. (In general: In a reporter assay the amount or activity of a reporter protein is the signal.)
Nuclear receptor coactivator 1 (Homo sapiens), sequence (Q15788 whole entry, looked up, the tested form may be a part): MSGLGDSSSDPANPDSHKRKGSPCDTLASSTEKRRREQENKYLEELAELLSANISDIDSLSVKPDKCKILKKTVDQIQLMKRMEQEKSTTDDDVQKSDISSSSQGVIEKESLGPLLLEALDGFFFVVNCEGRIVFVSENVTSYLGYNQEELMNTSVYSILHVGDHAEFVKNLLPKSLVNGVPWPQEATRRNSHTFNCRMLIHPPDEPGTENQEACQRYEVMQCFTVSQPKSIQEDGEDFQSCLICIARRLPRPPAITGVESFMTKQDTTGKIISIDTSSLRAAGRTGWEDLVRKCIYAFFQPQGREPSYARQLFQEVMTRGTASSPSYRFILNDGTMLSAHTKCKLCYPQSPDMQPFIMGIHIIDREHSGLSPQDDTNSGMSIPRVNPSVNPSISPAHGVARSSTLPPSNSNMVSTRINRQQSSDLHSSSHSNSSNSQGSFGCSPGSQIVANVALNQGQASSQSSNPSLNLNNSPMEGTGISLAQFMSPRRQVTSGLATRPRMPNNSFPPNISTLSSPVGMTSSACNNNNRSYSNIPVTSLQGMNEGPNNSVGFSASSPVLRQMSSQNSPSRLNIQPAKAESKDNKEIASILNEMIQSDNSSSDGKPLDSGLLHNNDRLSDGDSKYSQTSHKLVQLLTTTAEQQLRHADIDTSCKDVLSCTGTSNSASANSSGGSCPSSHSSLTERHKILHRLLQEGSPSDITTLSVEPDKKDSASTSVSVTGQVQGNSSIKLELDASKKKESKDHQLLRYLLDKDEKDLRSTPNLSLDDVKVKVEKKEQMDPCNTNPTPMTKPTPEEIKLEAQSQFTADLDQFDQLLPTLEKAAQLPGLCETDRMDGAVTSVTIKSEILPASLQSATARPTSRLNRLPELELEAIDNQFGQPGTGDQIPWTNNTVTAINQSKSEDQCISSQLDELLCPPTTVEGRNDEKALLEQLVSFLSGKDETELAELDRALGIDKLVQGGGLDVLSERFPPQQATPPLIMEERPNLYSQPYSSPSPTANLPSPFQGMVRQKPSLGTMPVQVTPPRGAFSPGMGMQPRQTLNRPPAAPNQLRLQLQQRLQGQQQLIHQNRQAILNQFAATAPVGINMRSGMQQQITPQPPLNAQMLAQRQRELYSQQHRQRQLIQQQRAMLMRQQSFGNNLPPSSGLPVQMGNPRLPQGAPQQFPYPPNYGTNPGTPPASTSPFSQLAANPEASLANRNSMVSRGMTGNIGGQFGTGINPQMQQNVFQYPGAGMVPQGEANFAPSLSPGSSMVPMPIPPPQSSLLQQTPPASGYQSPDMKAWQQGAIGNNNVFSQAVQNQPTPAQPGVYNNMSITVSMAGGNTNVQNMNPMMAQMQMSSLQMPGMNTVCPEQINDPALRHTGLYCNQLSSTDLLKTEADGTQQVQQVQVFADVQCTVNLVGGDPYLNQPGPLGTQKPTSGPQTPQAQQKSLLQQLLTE
Assay [2] is described as follows: repression of VP16-driven luciferase reporter – cell-based, luminescence, high throughput, counter-screen for SRC1 inhibitor project (AID 588824; in the data active = inhibition above about 25%). The following applies: cell-based VP16 transactivation luciferase luminescence; at 3.6 µM; hits give high values.

One may read the inhibition as the drop in the measured response relative to a control, in per cent. For the molecule `O=C(Nc1sc2c(c1C(=O)NCCCO)CCCC2)c1ccccc1`, the figures for the inhibition in assay [1] and in assay [2] were -30.3% and -14.6%, respectively.

For `Cc1nc2ccccc2c(N)c1C(=O)/C=C/c1ccccc1`, the inhibition is 28.7% in assay [1] and 31.6% (active) in assay [2].

For `COc1ccc(CN(C(=O)CSc2nnc(-c3c[nH]c4ccccc34)o2)c2ccc(F)cc2)cc1OC`, the figures for the inhibition in assay [1] and in assay [2] were -67.5% and -22.2%, respectively.

As for `COc1ccc(OC)c(/C=N/NC(=O)c2cc3c(OC)cccc3[nH]2)c1`, the inhibition was -19.2% in assay [1] and -10% in assay [2].

Turning to `COc1cccc(N2CC(NS(=O)(=O)c3cccnc3)CC2=O)c1` (centres undefined), the figures for the inhibition in assay [1] and in assay [2] were -40.7% and -8.11%, respectively.

As to `Cc1ccc(-n2ccc(-c3nn(-c4ccccc4)ccc3=O)n2)cc1`, the inhibition in assay [1] is 6.13%; in assay [2], 13.3%.

With `O=C(COc1ccc(F)cc1Cl)Nc1ccc(N2CCOCC2)cc1N1CCOCC1`, the values for the inhibition in assay [1] and in assay [2] were -16.6% and 2.25%, respectively.

For `CC(=C\c1ccccc1)/C=C1/SC(=S)N(CCC(=O)O)C1=O`, the inhibition in assay [1] is -20.4%; in assay [2], -5.15%.

Take `Cc1nn(-c2ccccc2)c(N2CCCC2)c1/C=N/NC(=O)c1cc(-c2cccnc2)nc2ccccc12`: the inhibition was -42.9% in assay [1] and -7.83% in assay [2].

On to `O=C(NC1CCCCC1)C(c1ccc(F)cc1)N(Cc1ccco1)C(=O)c1csnn1` (centres undefined), for which the inhibition was -14.3% in assay [1] and -0.45% in assay [2].

Regarding `COC(=O)C(=N/Nc1ccccc1C(=O)OC)/C(C)=N/O`, the inhibition is -2.93% in assay [1] and -4.44% in assay [2].

For the molecule `O=C(c1ccccc1Sc1ccccc1[N+](=O)[O-])N1CCCCC1`, the figures for the inhibition in assay [1] and in assay [2] were 10.1% and 14.3%, respectively.

Consider `Cc1ccc(OCC(=O)NNC(=O)c2ccc3c(=O)n4c(nc3c2)CCC4)cc1`, for which the inhibition in assay [1] was -7.39%; in assay [2], -3.2%.

Consider `O=C(Nc1ccc(OCC(F)(F)C(F)F)c(C(F)(F)F)c1)c1ccccc1O`, for which the inhibition is -35.3% in assay [1] and 6.93% in assay [2].

Consider `COc1ccc2c(C#N)c3ccccn3c2c1`, for which the inhibition in assay [1] was 37.4%; in assay [2] it was 7.81%.

Regarding `CC(C)C[C@H](NC(=O)c1nc[nH]c1C(=O)N1CCN(C(=O)OC(C)(C)C)CC1)C(=O)OC(C)(C)C`, the figures for the inhibition in assay [1] and in assay [2] were 21.8% and 78.9% (active), respectively.

With `Cc1ccc(-c2nc(-c3ccccc3)no2)c(Cl)c1`, the results for the inhibition in assay [1] and in assay [2] were -51.6% and -16.6%, respectively.

On to `Cc1ccc(O)c(C(=O)c2cnn(C(=O)COc3ccc(Cl)cc3)c2)c1`, for which the inhibition was 23.6% in assay [1] and 4.05% in assay [2].

Turning to `CC(=O)c1cn(CCOc2cc(C)ccc2C)c2ccccc12`, the figures for the inhibition in assay [1] and in assay [2] were -27% and 33.7% (active), respectively.

On to `O=C(Cc1ccsc1)N1CCN(S(=O)(=O)c2cc(C(F)(F)F)cc(C(F)(F)F)c2)CC1`, for which the results for the inhibition in assay [1] and in assay [2] were -14.2% and 0.11%, respectively.

On to `COc1ccc2c(c1)c(C(C)=O)c(C)n2-c1ccccc1`, for which the inhibition was 13.5% in assay [1] and 19.1% in assay [2].

Turning to `COc1ccc(NC(=O)c2ccccc2Cl)cc1NC(=O)CN1CCOCC1`, the values for the inhibition in assay [1] and in assay [2] were -11.8% and -7.93%, respectively.

As to `COc1ccc(-c2cn[nH]c2C)cc1`, the inhibition in assay [1] is -12%; in assay [2] it was 5.39%.

Regarding `COc1ccccc1/C=C\C(=O)NCC(=O)N/N=C/c1cccc(OC)c1O`, the inhibition in assay [1] was 26.9%; in assay [2], 14.2%.

As for `O=C(O)c1cc(=O)[nH]c2ccc(S(=O)(=O)Nc3ccc(F)cc3)cc12`, the results for the inhibition in assay [1] and in assay [2] were -12.9% and 7.7%, respectively.

As for `O=C(CC1CCC1)Nc1cccc2c([N+](=O)[O-])cccc12`, the inhibition in assay [1] was 9.39%; in assay [2], -5.85%.

`O=C(NCC[C@@H]1C[C@@H]2C=C[C@H]1C2)c1cc(COc2ccc(F)cc2F)on1`: the inhibition was -4.95% in assay [1] and 1.83% in assay [2].

With `CCCS(=O)(=O)c1c(S(=O)(=O)CCC)c2c(C)cccn2c1C(=O)N/N=C/c1cc(O)cc(O)c1`, the results for the inhibition in assay [1] and in assay [2] were 20.8% and 24.6%, respectively.

`COc1ccc(C(=O)Cn2c(Br)nc3c2c(=O)n(C)c(=O)n3C)cc1`: the results for the inhibition in assay [1] and in assay [2] were -2.41% and 11.5%, respectively.

With `CCN(CC(=O)Nc1ccc(NC(C)=O)cc1)C(=O)Cc1ccc(S(=O)(=O)N2CCOCC2)s1`, the inhibition in assay [1] was 6.3%; in assay [2], 8.19%.

For the molecule `COc1ccc(CNC(=O)c2cc3c(C)nc4ccccc4c3o2)c(OC)c1`, the inhibition in assay [1] is -5.62%; in assay [2] it was 22.3%.

In the case of `Cc1ccc(S(=O)(=O)N(C)c2ccc(C(=O)N3CCN(Cc4ccc5c(c4)OCO5)CC3)cc2)cc1`, the inhibition in assay [1] was 9.2%; in assay [2] it was 30% (active).

`CCCc1cc(=O)oc2cc(O[C@@H]3O[C@H](CO)[C@@H](O)[C@H](O)[C@H]3O)ccc12`: the figures for the inhibition in assay [1] and in assay [2] were -9.52% and -11.7%, respectively.

As for `Fc1cccc(CSc2nnc3ccc(-c4ccncc4)nn23)c1`, the inhibition in assay [1] is 21.7%; in assay [2] it was 9.73%.

With `CSc1ccc(CN2CCN(Cc3ccc([N+](=O)[O-])cc3)CC2)cc1`, the inhibition in assay [1] was -10.7%; in assay [2], 26.8% (active).

For the molecule `COc1ccc(-n2cc(-c3ccccc3)c3c(N4CCOCC4)ncnc32)cc1`, the figures for the inhibition in assay [1] and in assay [2] were -50.7% and -1.14%, respectively.

In the case of `c1ccc(Cc2nnc3sc(-c4ccncc4)nn23)cc1`, the inhibition in assay [1] was 5.92%; in assay [2] it was -1.52%.

For the molecule `COc1ccc(Cl)cc1NC(=O)CSc1nc(=O)n(CCN(C)C)c2c1CCCC2`, the results for the inhibition in assay [1] and in assay [2] were -13.4% and -0.03%, respectively.

On to `COc1ccc(CNC(=O)C(c2ccc(C)cc2)N(Cc2cccs2)C(=O)c2ccc3c(c2)OCCO3)cc1` (centres undefined), for which the results for the inhibition in assay [1] and in assay [2] were -13.9% and -1.62%, respectively.

Regarding `COc1cc2c3c([nH]c2cc1F)C(=O)NCC3`, the inhibition in assay [1] is 19.2%; in assay [2] it was 14.9%.

Take `OC[C@@H]1CN(Cc2ccc(-c3ccccc3)cc2)C[C@H](n2cnc3c(NCc4ccncc4)ncnc32)O1`: the inhibition was 10.1% in assay [1] and 28.9% (active) in assay [2].

Regarding `O=C(NC1CCCC1)C(c1ccccc1)N(Cc1ccco1)C(=O)Cc1cccs1` (centres undefined), the inhibition in assay [1] was 17.7%; in assay [2], 31.5% (active).
